Test results as given in PubChem BioAssay (NCATS).
Results filed as inconclusive are left out. Calls of active or inactive are those of the source. Unless noted, the call rests on the fitted dose curve; in most records, active means well fitted curve in the direction sought with a large enough effect; inconclusive means small, poorly fitted or top-dose-only effect, or another doubt; inactive means no such curve, though single readings can be large; an effect the other way counts as inactive or inconclusive.

Legend:
[1] = biological target: Beta-2 adrenergic receptor (Homo sapiens) (UniProt P07550); assay: qHTS validation assay of beta-arrestin-biased ligands of beta2-adrenergic receptor (AID 485366); further: 0% is about no effect
Outline: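 Agonism was measured as beta-arrestin recruitment to recombinant beta2-AR, releasing tTA to drive luciferase. Cells were exposed for 18 hr at 37 degrees C to a series up to 46 microM. %Activity from corrected luminescence gave concentration-response curves.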

[2] = biological target: ATP-dependent 6-phosphofructokinase (Trypanosoma brucei brucei) (UniProt O15648); assay: qHTS Validation Assay to Find Inhibitors of T. brucei phosphofructokinase (AID 485368)
Sequence of ATP-dependent 6-phosphofructokinase (Trypanosoma brucei brucei) (O15648 whole entry, looked up): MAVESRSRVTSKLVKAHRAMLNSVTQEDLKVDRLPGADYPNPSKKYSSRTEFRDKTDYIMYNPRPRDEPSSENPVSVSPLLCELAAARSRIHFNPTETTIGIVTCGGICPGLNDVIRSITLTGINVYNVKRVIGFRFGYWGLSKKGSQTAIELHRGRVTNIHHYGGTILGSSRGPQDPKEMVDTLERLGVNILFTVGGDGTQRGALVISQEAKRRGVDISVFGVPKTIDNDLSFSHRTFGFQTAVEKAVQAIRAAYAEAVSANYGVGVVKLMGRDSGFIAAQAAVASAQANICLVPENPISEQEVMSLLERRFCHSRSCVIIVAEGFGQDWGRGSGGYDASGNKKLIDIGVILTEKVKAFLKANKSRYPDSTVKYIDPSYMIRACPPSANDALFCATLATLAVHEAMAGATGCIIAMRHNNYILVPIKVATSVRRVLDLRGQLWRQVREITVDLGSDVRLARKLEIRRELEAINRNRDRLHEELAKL
Outline: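 ADP-Glo luminescence, two-step: residual ATP depleted, then ADP converted to ATP for luciferase. Enzyme 1.25 nM, F6P 0.5 mM, ATP 0.1 mM, pH 8.0 TEA buffer, 45 min RT. Curves fitted and classed by quality and efficacy.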

[3] = Quantitative high throughput screen for delayed death inhibitors of the malarial parasite plastid, 96 hour incubation (AID 488745); further: potency means the concentration at half of the fitted maximal effect; nearly all actives have a fitted effect of over 70% in size
Outline: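 Two-generation (96 h) exposure of luciferase-reporter P. falciparum in erythrocytes, 2% hematocrit, 0.1% parasitemia final, 37 C, 5% CO2, RPMI 1640 with 0.5% Albumax. Growth inhibition scored by reduced luminescence.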

[4] = biological target: Thioredoxin reductase 1, cytoplasmic (Rattus norvegicus) (UniProt O89049); assay: qHTS Assay for Substrates of Mammalian Selenoprotein Thioredoxin Reductase 1 (TrxR1) (AID 488772);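 further: series mostly up to about 57 µM; 0% is about no effect; a drop in NADPH fluorescence below the no-compound background marks a TrxR1 substrate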
Sequence of Thioredoxin reductase 1, cytoplasmic (Rattus norvegicus) (O89049 whole entry, looked up): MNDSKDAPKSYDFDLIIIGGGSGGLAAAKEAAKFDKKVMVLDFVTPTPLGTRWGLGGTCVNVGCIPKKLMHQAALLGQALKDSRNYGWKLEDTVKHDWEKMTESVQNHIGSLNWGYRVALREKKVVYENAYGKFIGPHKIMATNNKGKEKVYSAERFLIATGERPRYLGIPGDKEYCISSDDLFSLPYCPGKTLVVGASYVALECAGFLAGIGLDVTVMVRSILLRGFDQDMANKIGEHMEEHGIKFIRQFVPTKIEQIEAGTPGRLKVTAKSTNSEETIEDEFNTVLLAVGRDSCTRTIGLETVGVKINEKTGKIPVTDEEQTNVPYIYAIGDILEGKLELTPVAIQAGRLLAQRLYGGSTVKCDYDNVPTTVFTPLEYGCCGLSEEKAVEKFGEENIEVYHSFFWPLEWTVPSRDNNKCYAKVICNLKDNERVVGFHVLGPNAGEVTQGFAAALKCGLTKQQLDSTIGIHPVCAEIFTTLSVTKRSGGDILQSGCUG
Outline: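 In this dual-purpose format, potential substrates are identified from the first fluorescence read after selenite addition, not from the 8-minute delta. Rat enzyme is preincubated with NADPH and then with compound at ~22 deg C.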

[5] = biological target: Thioredoxin reductase 1, cytoplasmic (Rattus norvegicus) (UniProt O89049); assay: qHTS Assay for Inhibitors of Mammalian Selenoprotein Thioredoxin Reductase 1 (TrxR1) (AID 488773); settings: Potency: inhibition; further: nearly all actives have a fitted effect of over 40% in size; further: potency means the concentration at half of the fitted maximal effect
Outline: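 Inhibition is scored from the loss of NADPH fluorescence between first and last reads of an 8-min kinetic run. Selenite (400 uM) was the substrate, added after 15 min compound preincubation at room temperature.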

[6] = biological target: Flap endonuclease 1 (Homo sapiens) (UniProt P39748); assay: qHTS Validation Assay for the Inhibitors of Human Flap endonuclease 1 (FEN1) (AID 488816); further: on the % scale 0 is the no-effect control and ±100 the full control effect
Outline: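 Enzyme reagent 10 nM; cpds pinned; 15 min RT preinc.; substrate 50 nM final; reads t=0 and 15 min; no-enzyme buffer wells as neg. control; normalized data, 4-parameter Hill fit.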

[7] = biological target: M-phase phosphoprotein 8 (Homo sapiens) (UniProt Q99549); assay: qHTS Validation Assay for Inhibitors for MPP8 Chromodomain Interactions with Methylated Histone Tails (AID 488949);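 further: AlphaScreen signal from MPP8 chromodomain bound to biotinylated H3K9me3 peptide; top concentration of the series differs between compounds; on the % scale 0 is the no-effect control and ±100 the full control effect; nearly all actives have a fitted effect of over 55% in size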
Outline: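 Disruption of the preformed MPP8–trimethyl-H3K9 peptide complex (both 50 nM, 30 min, RT) is measured after 30 min compound exposure, using AlphaScreen proximity beads; aurintricarboxylic acid titration serves as plate control.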

[8] = biological target: Chromobox protein homolog 1 (Homo sapiens) (UniProt P83916); assay: qHTS Validation Assay for Inhibitors of HP1-beta Chromodomain Interactions with Methylated Histone Tails (AID 488953); further: nearly all actives have a fitted effect of over 50% in size; further: potency means the concentration at half of the fitted maximal effect
Sequence of Chromobox protein homolog 1 (Homo sapiens) (P83916 whole entry, looked up): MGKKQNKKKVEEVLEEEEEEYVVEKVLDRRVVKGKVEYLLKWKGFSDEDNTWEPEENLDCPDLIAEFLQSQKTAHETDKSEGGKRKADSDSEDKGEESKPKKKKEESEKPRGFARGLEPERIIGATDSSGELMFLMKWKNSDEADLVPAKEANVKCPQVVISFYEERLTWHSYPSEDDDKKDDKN
Outline: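 Compounds pinned into a preassembled complex of HP1-beta and trimethyl-K9 histone H3(1-18) biotin peptide (50 nM each; PBS pH 7.4, 0.01% Tween-20). After 30 min, bead-based AlphaScreen detection followed.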

[9] = biological target: Methanococcus maripaludis chaperonin (MmCpn) (UniProt Q6LX38); assay: High-Throughput Screening for Modulators of Cytosolic Chaperonin Activity: MmCpn Primary Screen (AID 488978);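 further: 50 nM MmCpn enzyme hydrolysing 30 µM ATP at 37 °C; 0% is about no effect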
Sequence of Methanococcus maripaludis chaperonin (MmCpn) (Q6LX38 1-543): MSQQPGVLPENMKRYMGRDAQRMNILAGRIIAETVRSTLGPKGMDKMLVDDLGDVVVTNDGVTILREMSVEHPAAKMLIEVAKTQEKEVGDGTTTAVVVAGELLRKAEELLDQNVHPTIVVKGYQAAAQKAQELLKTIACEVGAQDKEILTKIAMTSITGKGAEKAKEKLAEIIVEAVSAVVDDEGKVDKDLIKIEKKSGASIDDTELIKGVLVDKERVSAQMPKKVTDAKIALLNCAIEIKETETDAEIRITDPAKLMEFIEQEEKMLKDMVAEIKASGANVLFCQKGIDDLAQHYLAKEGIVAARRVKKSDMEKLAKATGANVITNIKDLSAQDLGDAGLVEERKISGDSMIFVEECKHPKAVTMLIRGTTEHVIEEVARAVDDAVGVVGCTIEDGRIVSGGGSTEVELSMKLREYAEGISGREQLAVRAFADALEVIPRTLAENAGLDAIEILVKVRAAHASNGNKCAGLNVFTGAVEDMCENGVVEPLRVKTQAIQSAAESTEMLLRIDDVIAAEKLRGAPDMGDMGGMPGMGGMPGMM
Outline: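 Measures ATPase turnover of the M. maripaludis chaperonin (50 nM final) against 30 uM ATP over 10 min at 37C, with compound added 5 min beforehand at room temperature. ADP is quantified by HTRF immunodetection.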

[10] = biological target: Thyrotropin receptor (Homo sapiens) (UniProt P16473); assay: qHTS Assay for Antagonists of the Thyroid Stimulating Hormone Receptor (AID 488980); further: series mostly up to about 58 µM; 0% is about no effect
Sequence of Thyrotropin receptor (Homo sapiens) (P16473 whole entry, looked up): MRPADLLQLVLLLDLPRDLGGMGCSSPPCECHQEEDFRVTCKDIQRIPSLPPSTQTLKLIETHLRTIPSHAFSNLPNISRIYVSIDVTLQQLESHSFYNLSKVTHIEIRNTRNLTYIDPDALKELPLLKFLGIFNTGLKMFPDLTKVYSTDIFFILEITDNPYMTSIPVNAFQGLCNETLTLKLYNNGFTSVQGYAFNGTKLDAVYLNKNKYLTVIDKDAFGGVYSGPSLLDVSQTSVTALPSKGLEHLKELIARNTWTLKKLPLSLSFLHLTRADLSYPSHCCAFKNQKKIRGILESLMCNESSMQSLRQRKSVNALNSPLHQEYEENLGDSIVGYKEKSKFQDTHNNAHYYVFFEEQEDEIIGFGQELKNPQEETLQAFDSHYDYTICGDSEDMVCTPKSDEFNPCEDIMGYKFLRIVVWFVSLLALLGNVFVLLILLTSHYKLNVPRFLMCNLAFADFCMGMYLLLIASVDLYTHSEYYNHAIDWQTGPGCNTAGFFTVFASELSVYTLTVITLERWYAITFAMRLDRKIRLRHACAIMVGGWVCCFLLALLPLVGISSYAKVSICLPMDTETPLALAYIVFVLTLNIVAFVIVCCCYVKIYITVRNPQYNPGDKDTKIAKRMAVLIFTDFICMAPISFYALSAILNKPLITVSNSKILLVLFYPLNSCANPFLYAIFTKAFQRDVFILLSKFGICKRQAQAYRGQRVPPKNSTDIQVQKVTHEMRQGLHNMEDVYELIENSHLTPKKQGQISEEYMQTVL
Outline: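 Cells expressing human TSHR (HEK293) are dispensed in HBSS/HEPES containing 70 uM RO 20-1724, compound is added, then TSH at EC80 (4 nM final). Antibody in lysis buffer follows, 30 minutes at room temperature before HTRF detection.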

[11] = biological target: D(1A) dopamine receptor (Homo sapiens) (UniProt P21728); assay: HTS Assay for Allosteric Agonists of the Human D1 Dopamine Receptor: Primary Screen for Agonists (AID 488981); further: 0% is about no effect
Outline: (§1)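 Tetracycline-induced HEK293 Trex D1 cells with forced coupling to calcium, loaded with no-wash calcium dye; kinetic fluorescence read 180 s after compound addition for agonism, then a further 180 s after an EC20 dopamine challenge for potentiation.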

[12] = biological target: D(1A) dopamine receptor (Homo sapiens) (UniProt P21728); assay: HTS Assay for Allosteric Agonists of the Human D1 Dopamine Receptor: Primary Screen for Potentiators (AID 488982); further: 0% is about no effect
Outline: as §1

[13] = biological target: D(1A) dopamine receptor (Homo sapiens) (UniProt P21728); assay: HTS Assay for Allosteric Agonists of the Human D1 Dopamine Receptor: Primary Screen for Antagonists (AID 488983);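 further: calcium flux response to an EC80 dopamine challenge measured with no-wash dye; on the % scale 0 is the no-effect control and ±100 the full control effect; nearly all actives have a fitted effect of over 65% in size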
Outline: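 In this primary screen, compounds are applied to calcium-dye-loaded HEK293 T-REx cells with force-coupled D1 expression induced overnight at 30 C. An EC80 of dopamine follows the 180 s compound phase, and calcium is monitored for a further 180 s.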

[14] = biological target: ATP-dependent 6-phosphofructokinase (Trypanosoma brucei brucei) (UniProt O15648); assay: qHTS Assay to Find Inhibitors of T. brucei phosphofructokinase: hit validation (AID 492961);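 further: luminescence reports ADP formed as PFK phosphorylates fructose-6-phosphate with ATP; series mostly up to about 51 µM; on the % scale 0 is the no-effect control and ±100 the full control effect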
Outline: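 Compounds titrated; %activity normalized to 0x and 1x enzyme controls, curve-fitted. Readout: ADP-Glo luminescence after 45 min room-temperature reaction of 1.25 nM PFK, 0.1 mM ATP, 0.5 mM F6P, pH 8.0.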

[15] = Validation screen for small molecules that induce genotoxicity in human embryonic kidney (HEK293T) cells expressing luciferase-tagged ELG1 (AID 493106); further: 0% is about no effect
Outline: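 In this validation screen, increased ELG1-luciferase signal flags compounds causing genetic stress. HEK293T reporter cells are treated 16 hr (37 °C, 5% CO2), developed with ONE-Glo for 30 min at room temperature, and imaged on a CCD-based reader.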

[16] = biological target: ATPase family AAA domain-containing protein 5 (Homo sapiens) (UniProt Q96QE3); assay: Validation screen for small molecules that inhibit ELG1-dependent DNA repair in human embryonic kidney (HEK293T) cells expressing luciferase-tagged ELG1 (AID 493107); further: nearly all actives have a fitted effect of over 70% in size; further: potency means the concentration at half of the fitted maximal effect
Sequence of ATPase family AAA domain-containing protein 5 (Homo sapiens) (Q96QE3 whole entry, looked up, the tested form may be a part): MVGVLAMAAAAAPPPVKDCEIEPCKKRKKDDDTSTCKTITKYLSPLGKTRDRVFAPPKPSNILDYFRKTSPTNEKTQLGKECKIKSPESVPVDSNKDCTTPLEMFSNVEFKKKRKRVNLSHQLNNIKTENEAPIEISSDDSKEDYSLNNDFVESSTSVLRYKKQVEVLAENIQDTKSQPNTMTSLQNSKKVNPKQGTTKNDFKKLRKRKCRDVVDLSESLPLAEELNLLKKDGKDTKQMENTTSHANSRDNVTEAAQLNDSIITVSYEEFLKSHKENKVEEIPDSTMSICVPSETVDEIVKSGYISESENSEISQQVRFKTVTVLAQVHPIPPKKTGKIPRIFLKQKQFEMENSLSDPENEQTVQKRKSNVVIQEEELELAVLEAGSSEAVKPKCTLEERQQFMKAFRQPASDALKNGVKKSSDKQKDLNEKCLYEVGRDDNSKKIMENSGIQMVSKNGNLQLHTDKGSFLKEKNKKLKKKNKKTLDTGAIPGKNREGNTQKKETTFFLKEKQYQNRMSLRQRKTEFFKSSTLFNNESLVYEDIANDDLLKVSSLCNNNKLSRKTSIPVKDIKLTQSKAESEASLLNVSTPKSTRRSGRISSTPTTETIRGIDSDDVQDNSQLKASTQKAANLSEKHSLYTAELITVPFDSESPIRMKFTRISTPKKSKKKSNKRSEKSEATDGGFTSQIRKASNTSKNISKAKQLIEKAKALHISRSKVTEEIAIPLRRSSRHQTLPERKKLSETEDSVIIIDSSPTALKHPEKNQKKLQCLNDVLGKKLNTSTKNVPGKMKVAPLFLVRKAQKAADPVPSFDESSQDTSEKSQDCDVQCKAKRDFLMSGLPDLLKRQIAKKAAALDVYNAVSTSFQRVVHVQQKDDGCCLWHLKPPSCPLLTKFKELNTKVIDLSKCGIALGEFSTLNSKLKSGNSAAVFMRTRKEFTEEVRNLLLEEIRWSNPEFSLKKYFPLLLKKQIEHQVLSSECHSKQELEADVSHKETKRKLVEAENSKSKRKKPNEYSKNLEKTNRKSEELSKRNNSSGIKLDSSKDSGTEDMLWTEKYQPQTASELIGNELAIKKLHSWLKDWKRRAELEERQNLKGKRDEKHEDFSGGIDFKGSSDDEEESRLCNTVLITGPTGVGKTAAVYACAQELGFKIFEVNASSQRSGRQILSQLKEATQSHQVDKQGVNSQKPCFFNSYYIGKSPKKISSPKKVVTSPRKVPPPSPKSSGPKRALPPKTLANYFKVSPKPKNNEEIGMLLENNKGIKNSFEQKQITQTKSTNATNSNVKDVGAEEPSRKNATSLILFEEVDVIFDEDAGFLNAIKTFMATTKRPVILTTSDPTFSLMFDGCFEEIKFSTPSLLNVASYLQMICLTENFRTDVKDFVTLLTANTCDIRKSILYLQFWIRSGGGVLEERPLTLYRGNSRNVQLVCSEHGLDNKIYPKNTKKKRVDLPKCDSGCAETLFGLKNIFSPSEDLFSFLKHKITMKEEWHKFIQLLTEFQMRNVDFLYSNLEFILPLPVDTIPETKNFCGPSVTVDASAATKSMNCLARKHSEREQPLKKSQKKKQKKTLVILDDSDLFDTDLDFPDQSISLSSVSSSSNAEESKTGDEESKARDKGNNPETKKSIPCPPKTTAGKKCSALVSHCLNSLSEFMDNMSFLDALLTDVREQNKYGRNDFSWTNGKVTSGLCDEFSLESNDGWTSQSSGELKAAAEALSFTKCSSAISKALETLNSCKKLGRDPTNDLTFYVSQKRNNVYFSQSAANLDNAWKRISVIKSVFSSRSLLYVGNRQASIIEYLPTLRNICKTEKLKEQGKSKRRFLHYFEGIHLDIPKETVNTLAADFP
Outline: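 Compounds reducing 5-fluorouridine-driven ELG1-luciferase signal in HEK293T cells were scored; exposure lasted 16 hr at 37 °C with luminescence detected via ONE-Glo.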

[17] = biological target: Thyrotropin-releasing hormone receptor (Homo sapiens) (UniProt P34981); assay: qHTS for Small Molecule Agonists and Allosteric Enhancers of Human TRH Receptor: Validation Screen for Agonists (AID 493127;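 active means calcium activation more than 3 SD above the typical response in the agonist read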;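 further: intracellular calcium rise by fluo-8 fluorescence before TRH EC20 addition; 0% is about no effect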); settings: TRH receptor agonist cell assay; at 2 µM; hits give high values
Sequence of Thyrotropin-releasing hormone receptor (Homo sapiens) (P34981 whole entry, looked up): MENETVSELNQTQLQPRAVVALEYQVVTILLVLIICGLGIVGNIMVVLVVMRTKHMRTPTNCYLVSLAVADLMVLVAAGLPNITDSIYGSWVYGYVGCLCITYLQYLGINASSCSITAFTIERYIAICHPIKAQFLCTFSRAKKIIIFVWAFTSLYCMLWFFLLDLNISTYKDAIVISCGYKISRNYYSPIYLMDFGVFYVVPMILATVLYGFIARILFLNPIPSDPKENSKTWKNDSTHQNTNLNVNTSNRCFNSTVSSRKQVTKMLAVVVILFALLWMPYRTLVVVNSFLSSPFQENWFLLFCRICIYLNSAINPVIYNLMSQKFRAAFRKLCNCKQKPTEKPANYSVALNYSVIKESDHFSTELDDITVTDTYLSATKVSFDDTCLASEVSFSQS
Outline: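 Kinetic fluorescence assay of agonist-induced calcium release: overnight-plated TRHR cells, room-temperature fluo-8 loading, baseline then compound addition with per-second reads.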

[18] = Quantitative high throughput screen for delayed death inhibitors of the malarial parasite plastid, 48 hour incubation (AID 488752); further: on the % scale 0 is the no-effect control and ±100 the full control effect; nearly all actives have a fitted effect of over 65% in size
Outline: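 Cultures: infected erythrocytes at final 2% hematocrit and 0.1% parasitemia in Albumax-supplemented RPMI. Parasites express integrated firefly luciferase. Incubation with compound lasts 48 h before luminescent detection of remaining reporter activity.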

[19] = biological target: Transient receptor potential cation channel subfamily V member 1 (Homo sapiens) (UniProt Q8NER1); assay: HTS Assay for Compounds that Act as Enhancers of the Vanilloid Receptor 1 (AID 488979); further: 0% is about no effect
Outline: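 TRPV1 cells loaded with Fluo-8 calcium dye; compound added and Ca2+ signal (ex 480/em 520 nm) followed 3 min, then capsaicin at EC20 added and read 2 more min to detect enhancement.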

CN1C2CCC1CC(OC(c1ccccc1)c1ccccc1)C2 (stereo not given)
active: Potency [3] 8.28 µM
inactive: outcome [1] | Potency [2] | outcome [4] | Potency [5] | Potency [6] | Potency [7] | Potency [8] | outcome [9] | outcome [10] | Potency [11] | Potency [12] | Potency [13] | outcome [14] | Potency [15] | Potency [16] | activation [17] 1.5%

CCCn1c(=O)c2[nH]c(C3CCCC3)nc2n(CCC)c1=O
inactive: outcome [1] | Potency [2] | Potency [18] | outcome [4] | Potency [5] | Potency [6] | Potency [7] | Potency [8] | outcome [9] | outcome [19] | outcome [10] | Potency [11] | Potency [12] | Potency [13] | Potency [15] | activation [17] -3.88%

CCCn1c(=O)c(C)cn2nc(N)nc12
inactive: outcome [1] | Potency [2] | outcome [4] | Potency [5] | Potency [6] | Potency [7] | Potency [8] | outcome [9] | Potency [11] | Potency [12] | Potency [13] | Potency [15] | Potency [16]

O=C(O)/C=C/c1ccc(O)c(O)c1
inactive: outcome [1] | Potency [2] | Potency [18] | outcome [4] | Potency [5] | Potency [7] | Potency [8] | outcome [9] | outcome [10] | Potency [11] | Potency [12] | Potency [13] | Potency [15] | Potency [16]

c1ccc2c(c1)CC(N1CCN(c3cccc4c3OCCO4)CC1)C2
active: Potency [8] 0.006 µM
inactive: outcome [1] | Potency [2] | Potency [18] | outcome [4] | Potency [5] | Potency [6] | Potency [7] | outcome [9] | outcome [10] | Potency [11] | Potency [12] | Potency [13] | Potency [15] | Potency [16]

O=c1[nH]c(=S)[nH]c(-c2ccccc2)c1Cc1c(O)ccc2ccccc12
inactive: outcome [1] | Potency [2] | outcome [4] | Potency [5] | Potency [7] | outcome [9] | Potency [11] | Potency [12] | Potency [13] | Potency [15] | Potency [16]
active: Potency [8] 44.7 µM

C=C1C(=O)O[C@@H]2[C@H]3O[C@]3(C)CCC=C(C)CC[C@@H]12
active: Potency [5] 16.8 µM | Potency [16] 25.9 µM
inactive: outcome [1] | Potency [2] | Potency [18] | outcome [4] | Potency [6] | Potency [7] | Potency [8] | outcome [9] | outcome [19] | outcome [10] | Potency [11] | Potency [12] | Potency [13] | activation [17] -0.125%

CCCCOc1cc(CC2CNC(=O)N2)ccc1OC (stereo not given)
inactive: outcome [1] | Potency [2] | Potency [18] | outcome [4] | Potency [5] | Potency [6] | Potency [7] | Potency [8] | outcome [9] | outcome [19] | outcome [10] | Potency [11] | Potency [13] | Potency [15] | Potency [16] | activation [17] 0.75%

COc1ccc(C(=O)NCc2cccnc2)cc1C(=O)NCc1cccnc1
inactive: outcome [1] | Potency [2] | Potency [18] | outcome [4] | Potency [5] | Potency [6] | Potency [7] | Potency [8] | outcome [9] | outcome [19] | outcome [10] | Potency [11] | Potency [13] | Potency [15] | Potency [16] | activation [17] 0.938%

Cc1cc(Cn2cnc3c2C[C@@H](C(=O)O)N(C(=O)C(c2ccccc2)c2ccccc2)C3)ccc1N
inactive: outcome [1] | Potency [2] | outcome [4] | Potency [5] | Potency [6] | Potency [7] | outcome [9] | Potency [11] | Potency [12] | Potency [13] | Potency [15] | Potency [16]

CC(C)[C@@H]1CC[C@@H](C)C[C@@H]1P(=O)(c1ccccc1)c1ccccc1
inactive: outcome [1] | Potency [2] | outcome [4] | Potency [5] | Potency [6] | Potency [7] | Potency [8] | outcome [9] | Potency [11] | Potency [12] | Potency [13] | Potency [15] | Potency [16]

CC(C)(C)c1ccc(/C=C/C(=O)Nc2ccc3c(c2)OCCO3)cc1
inactive: outcome [1] | Potency [2] | outcome [4] | Potency [5] | Potency [6] | Potency [7] | outcome [9] | Potency [11] | Potency [12] | Potency [13] | Potency [15]
active: Potency [16] 18.3 µM

COc1cc2c(CCNC(C)=O)c[nH]c2cc1O
inactive: outcome [1] | Potency [2] | Potency [18] | outcome [4] | Potency [5] | Potency [6] | Potency [7] | Potency [8] | outcome [9] | outcome [19] | outcome [10] | Potency [11] | Potency [12] | Potency [15]

c1ccc(C(NCCNC(c2ccccc2)c2ccccc2)c2ccccc2)cc1
inactive: outcome [1] | Potency [2] | outcome [4] | Potency [5] | Potency [6] | Potency [7] | Potency [8] | outcome [9] | Potency [11] | Potency [12] | Potency [15] | Potency [16]

Nc1ncnc2c1nc(Sc1ccc(Cl)cc1)n2[C@H]1OC2COP(=O)(O)O[C@@H]2C1O (stereo not given in full)
inactive: outcome [1] | Potency [2] | outcome [4] | Potency [5] | Potency [6] | Potency [7] | Potency [8] | outcome [9] | Potency [11] | Potency [12] | Potency [13] | Potency [16]
